Source: PubChem (National Center for Advancing Translational Sciences (NCATS))
This excerpt belongs to a sample that is enriched for hits.
Pf Dd2 inh – qHTS Primary assay for Inhibitors of Plasmodium falciparum Dd2 growth in vitro. P. falciparum Dd2 growth, SYBR Green, 72 h. Potency, µM (doses to about 28.9 µM), hits mostly inhibitors. 120,000 compounds, 4.3% hits. AID 1347417, 2020; active = well fitted inhibition curve with a large enough effect; note: nearly all actives have a fitted effect of over 65% in size
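Readout: SYBR Green fluorescence, 485 nm excitation, 535 nm emission, after ~16 h lysis at 37C. Before that, Dd2-infected red cells (2.5% hematocrit) grew 72 h with compound, 29 uM top final concentration.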
Large screens that a line does not name were inactive.

CCC(C(=O)NCc1ccc(OC)c(OC)c1)n1nc(C)c2c(C)n(-c3ccc(C)cc3)nc2c1=O (stereo not given)	Pf Dd2 inh 2.82µM
CC1=C[C@@H](CNC2CCOCC2)[C@H](C(C)C)C[C@H]1Cc1nc2ccccc2n1C	Pf Dd2 inh 5.01µM
O=c1oc2c3c(ccc2c2ccccc12)OCN(Cc1ccc(Cl)cc1)C3	Pf Dd2 inh 10µM
O=C(C1CCN(c2nc(-c3ccccc3)nc3c2CCC3)CC1)N1CCCNCC1	Pf Dd2 inh 8.9µM
COc1ccc(CCc2nc3nccc(-c4ccc(OC)cc4F)n3n2)cc1	none
CCN(C(=O)C(Cc1ccccc1)NS(=O)(=O)c1cccc2nsnc12)c1ccccc1 (stereo not given)	none
O=c1c2nc(-c3ccsc3)ccc2ncn1Cc1ccccc1	none
COc1cc(F)ccc1-c1cc(-c2c(C)noc2C)cc2c1C(=O)N(C)C2	none
FC(F)(F)c1cccc2c(N3CCC4(CCCN4Cc4ncc[nH]4)CC3)ccnc12	Pf Dd2 inh 10µM
O=C1CCC2(CCN(C(=O)c3cnccn3)CC2)CN1CC1CCCO1 (stereo not given)	none
CSc1cccc(NC(=O)O[C@@H]2CC[C@]3(C)C(CC[C@@H](O)[C@H]3CC(=O)N3CC[C@H](NC(C)=O)C3)[C@]2(C)CO)c1 (stereo not given in full)	none
O=C1NC2(CCN(CC3CCCCC3)C2)OCc2ccccc21 (stereo not given)	none
Cc1cn2nc(C(=O)NC3CCc4ccccc43)cc2c(N2CCCC2)n1 (stereo not given)	Pf Dd2 inh 5.6µM
O=C(C1CC1)N1CCC(OC2CCN(Cc3cccnc3)CC2)CC1	none
CC(=O)Nc1ccc(S(=O)(=O)N[C@H]2CO[C@H]3[C@@H]2OC[C@H]3OC(=O)Nc2ccc(Oc3ccccc3)cc2)cc1	Pf Dd2 inh 6.31µM
CCOc1ccccc1C1NC(=O)N(CC(=O)Nc2cccc(Cl)c2)C2=C1C(=O)OC2 (stereo not given)	none
O=C(c1ccccc1OCC1CCCNC1)N1CCCCC1 (stereo not given)	none
COCc1ccc(C(=O)N2CC[C@@H](NC(=O)c3cnccn3)[C@H](O)C2)s1	none
Cc1ccc(C(=O)N2CCC3(CC2)C(C(=O)O)CC(=O)N3C)s1 (stereo not given)	none
Cc1c(Cl)cccc1NC(=O)Cn1cc2c(n1)CCCC2	none
Cc1ccc(CNC(=O)N2CCC(N3C(=O)C4(CCCCC4)C3c3ccncc3)CC2)cc1 (stereo not given)	Pf Dd2 inh 11µM
CC(C)N1CCN(C(=O)C2CCCCC(=O)N2C)CC1 (stereo not given)	none
N[C@H]1CN(C(=O)c2ccccc2Oc2ccccc2)C[C@@H]1C1CC1	Pf Dd2 inh 6.31µM
O=C(NCc1cccs1)c1nc(-c2cccnc2)c2ccccn12	none
COc1ccc(-c2nc3n(n2)C(c2ccc(O)cc2)C(C(=O)Nc2cccnc2)=C(C)N3)cc1OC (stereo not given)	none
COc1cc(SC)ccc1C(=O)N[C@H]1C[C@@](O)(C(=O)N[C@@H](Cc2cccs2)C(N)=O)C[C@@H](O)[C@@H]1O	none
Cc1ccc2oc(=O)c3cnn(CC(=O)Nc4ccc(Br)cc4C)c3c2c1	none
COC(=O)[C@@H](Cc1cccnc1)NC(=O)[C@H]1CN(S(=O)(=O)c2ccccc2)CCN1C(=O)c1cccs1	none
CN(C)C[C@@H]1CN(Cc2ccccc2)C[C@H]1NC(=O)CCn1cccn1	none
O=C1Nc2ccccc2CC12CCCN(Cc1ccncc1)C2 (stereo not given)	none
Cc1cccc(NC(=O)c2c(C)oc3ncnc(N4CCCCC4)c23)c1C	none
COc1ccc(NC(=O)c2ccc3c(c2)C(O)CCCCCN3C)cn1 (stereo not given)	none
CCc1noc(C)c1C(=O)N1CCCC(CO)(CC=C(C)C)C1 (stereo not given)	none
CCOc1cc(C2CC(=O)Nc3cc4c(cc32)OCCO4)ccc1O (stereo not given)	none
Cc1ccc(-n2ncc(C(=O)NCc3ccccn3)c2C2CCN(C(=O)OC(C)(C)C)CC2)cc1C	none
COc1ccccc1CCC(=O)N1CC[C@@H]2CN(S(C)(=O)=O)[C@@H]2C1	none
FC(F)(F)CN1C2CCC1CN(c1ccc(C(F)(F)F)cn1)C2	none
Clc1cnccc1CN1CCNc2cnc(-c3ccccc3)cc2C1	none
CCOc1ccccc1NC(=O)N1CCCCCCN(C)C(=O)CC1	none
C[C@@H]1CN(C(=O)c2ccc(F)cc2F)CC[C@@]1(O)C1CCOCC1	none
O=C(c1ccc2c(c1)N(Cc1ccccc1Cl)C(=O)c1ccccc1S2)N1CCCC1	none
CCCOc1nccnc1NC1CCN(C(=O)C2CCCO2)CC1 (stereo not given)	none
Cc1c(Cl)cccc1NC(=O)NCC1CCOCC1	none
O=C(Cn1cnc2sccc2c1=O)NC1CCCc2c1[nH]c1ccccc21 (stereo not given)	none
COc1cccc(CCC2CCCN(C(=O)C3CCCC3)C2)c1 (stereo not given)	none
Cc1cnc(C2CCC2)n1C1CCN(C(=O)C2(c3ccccc3)CC2)CC1	Pf Dd2 inh 12.6µM
CCN1c2cc(C(=O)Nc3ccc(N(C)C)cc3)ccc2C(=O)N2CCCCCC21 (stereo not given)	none
COc1ccc(S(=O)(=O)Nc2ccc3c(c2)N(C(C)=O)CCC3)cc1F	Pf Dd2 inh 10µM
O=S(=O)(N[C@H]1[C@H](O)[C@H](O)C[C@@H]1c1ccccc1)c1ccc(C(F)(F)F)cc1	none
Cc1ccc(-c2nc(S(=O)(=O)c3ccc(C)cc3)c(N3CCN(c4ccccc4)CC3)o2)cc1	none
Cc1nnc(-c2cc(C(=O)NC3CCOCC3)ccn2)n1CCc1ccccc1	none
Cc1ccc(N2C(=O)CSC23C(=O)N(Cc2ccccc2F)c2ccccc23)cc1F (stereo not given)	none
Clc1cccc(N2CCN(C3CCCN(CCCc4ccccc4)C3)CC2)c1 (stereo not given)	none
